In PubChem BioAssay (NCATS):
Records with an inconclusive call do not appear. Calls of active or inactive are those of the source. Calls follow the shape of the dose curve; as a rule, active = well fitted inhibition curve with a large enough effect; inconclusive = small, poorly fitted or top-dose-only effect; inactive = flat fitted curve, though single readings scatter.

Columns and labels:
Experiment in all cases: qHTS profiling for inhibitors of Plasmodium falciparum proliferation (AID 504749); also: nearly all actives have a fitted effect of over 60% in size
Settings in all cases: P. falciparum in erythrocytes, SYBR Green DNA, 72 h; series mostly up to 28.7 µM
[1] = tested on: CP329
In short: (§1)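 Three-day growth assay of blood-stage parasites in erythrocytes (0.3% parasitemia, 2.5% hematocrit) at 37 C, 5% CO2, quantified by SYBR Green DNA staining after overnight detergent lysis.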

[2] = tested on: CP335
In short: as §1

[3] = tested on: DFO2036
In short: as §1

[4] = tested on: DIV14
In short: as §1

[5] = tested on: DIV17
In short: as §1

[6] = tested on: DIV30
In short: as §1

[7] = tested on: Dd2
In short: as §1

[8] = tested on: ECU
In short: as §1

[9] = tested on: FAB9
In short: as §1

[10] = tested on: GB4
In short: as §1

[11] = tested on: HB3
In short: as §1

[12] = tested on: ICS
In short: as §1

[13] = tested on: N140
In short: as §1

[14] = tested on: P93_24
In short: as §1

[15] = tested on: P94_40
In short: as §1

[16] = tested on: PAD
In short: as §1

[17] = tested on: PC15
In short: as §1

[18] = tested on: PC49
In short: as §1

[19] = tested on: JCK
In short: as §1

[20] = tested on: PC26
In short: as §1

Measured: Potency

COP(=S)(OC)Oc1ccc(SC)c(C)c1
not listed: [19] | [20]
inactive: all other assays above

Clc1cccc(SC2CCNCC2)n1
inactive: all assays above

Clc1ccc(C(c2ccc(Cl)cc2)C(Cl)(Cl)Cl)cc1
inactive: [1] | [2] | [3] | [7] | [8] | [9] | [11] | [19] | [14] | [17] | [18]

NC(=O)c1cc([N+](=O)[O-])cc([N+](=O)[O-])c1
inactive: [6] | [7] | [8] | [9] | [11] | [15] | [16] | [18]

O=c1[nH]oc2c1CCNC2
not listed: [19]
inactive: all other assays above

Cc1ncsc1CCCl
not listed: [14]
inactive: all other assays above

O=C1Nc2ccc(Cl)cc2C(c2ccccc2Cl)=NC1O (centres undefined)
not listed: [14] | [15] | [16]
inactive: all other assays above

C[C@](O)(CS(=O)(=O)c1ccc(F)cc1)C(=O)Nc1ccc(C#N)c(C(F)(F)F)c1
not listed: [4] | [5] | [8]
inactive: all other assays above
